Results: publication PMC7862700, “An all-to-all approach to the identification of sequence-specific readers for epigenetic DNA modifications on cytosine”

Legend:
Assay in all cases: DAPPL (digital affinity profiling via proximity ligation, sequencing); 10 mM Tris-HCl pH 7.5, 50 mM NaCl, 1 mM DTT, 4% glycerol, room temperature, 30 min; GST-TFs on glutathione beads, 16-mer random dsDNA library, 0.1% formaldehyde crosslink after washing; high values mean tight binding
[1] = target: T1, FLI1 (Homo sapiens, UniProt Q01543 1-452); settings: protein: recombinant; tags: N-terminal GST; dsDNA, one strand shown
T1 sequence: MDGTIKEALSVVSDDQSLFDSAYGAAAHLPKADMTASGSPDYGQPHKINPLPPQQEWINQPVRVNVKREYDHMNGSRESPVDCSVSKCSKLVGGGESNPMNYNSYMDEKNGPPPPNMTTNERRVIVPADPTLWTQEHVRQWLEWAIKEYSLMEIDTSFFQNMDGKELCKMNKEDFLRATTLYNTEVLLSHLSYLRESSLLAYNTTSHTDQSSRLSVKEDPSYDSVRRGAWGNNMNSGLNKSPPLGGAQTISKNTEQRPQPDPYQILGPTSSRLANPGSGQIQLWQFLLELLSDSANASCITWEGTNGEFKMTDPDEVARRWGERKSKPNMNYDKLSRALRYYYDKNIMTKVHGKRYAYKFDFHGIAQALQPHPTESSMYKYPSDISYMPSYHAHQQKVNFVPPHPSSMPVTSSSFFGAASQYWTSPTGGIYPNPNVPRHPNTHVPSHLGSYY
How it was run: (§1)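 After expression in yeast as GST fusions, human transcription factors were bound to glutathione beads, DNA-barcoded and mixed with a tag-only sample. The pools were incubated with 200 nmole of a 16-mer random double-stranded DNA library in Tris/NaCl/DTT/glycerol buffer (30 min, room temperature), washed and crosslinked with 0.1% formaldehyde. Proximity ligation with BsaI/T4 ligase ran for 1 h at 37 °C, before PCR amplification and sequencing on an Illumina NextSeq500. Binding signal is a hexamer's read frequency for a factor divided by its frequency for the tag-only sample.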

[2] = target: T2, ELK1 (Homo sapiens, UniProt P19419 1-428); settings: protein: recombinant; tags: N-terminal GST; dsDNA, one strand shown
T2 sequence: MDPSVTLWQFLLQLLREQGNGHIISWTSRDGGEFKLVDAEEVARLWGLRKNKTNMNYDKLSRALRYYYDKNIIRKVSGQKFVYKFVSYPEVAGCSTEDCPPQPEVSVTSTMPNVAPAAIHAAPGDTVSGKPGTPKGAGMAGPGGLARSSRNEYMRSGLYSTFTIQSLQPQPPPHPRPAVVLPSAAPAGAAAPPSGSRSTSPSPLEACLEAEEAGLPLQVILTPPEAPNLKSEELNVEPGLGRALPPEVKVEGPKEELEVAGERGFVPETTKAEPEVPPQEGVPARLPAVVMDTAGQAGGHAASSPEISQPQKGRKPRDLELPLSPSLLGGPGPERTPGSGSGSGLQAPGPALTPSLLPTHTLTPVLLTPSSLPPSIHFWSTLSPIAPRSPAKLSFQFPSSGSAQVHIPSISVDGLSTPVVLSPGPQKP
How it was run: as §1

[3] = target: T3, GABPA (Homo sapiens, UniProt Q06546 1-454); settings: protein: recombinant; tags: N-terminal GST; dsDNA, one strand shown
T3 sequence: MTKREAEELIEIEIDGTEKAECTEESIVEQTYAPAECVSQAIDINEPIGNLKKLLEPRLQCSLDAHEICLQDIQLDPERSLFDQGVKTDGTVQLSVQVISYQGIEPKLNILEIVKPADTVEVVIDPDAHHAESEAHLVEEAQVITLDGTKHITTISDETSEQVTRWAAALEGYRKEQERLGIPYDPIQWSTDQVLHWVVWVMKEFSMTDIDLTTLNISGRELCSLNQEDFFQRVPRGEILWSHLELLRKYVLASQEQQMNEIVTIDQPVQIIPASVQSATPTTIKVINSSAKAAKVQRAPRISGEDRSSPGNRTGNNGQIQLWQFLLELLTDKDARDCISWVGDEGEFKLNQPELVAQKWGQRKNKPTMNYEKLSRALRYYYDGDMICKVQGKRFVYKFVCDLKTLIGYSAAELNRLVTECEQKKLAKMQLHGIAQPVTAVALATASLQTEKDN
How it was run: as §1

[4] = target: T4, ERG (Homo sapiens, UniProt P11308 1-479); settings: protein: recombinant; tags: N-terminal GST; dsDNA, one strand shown
T4 sequence: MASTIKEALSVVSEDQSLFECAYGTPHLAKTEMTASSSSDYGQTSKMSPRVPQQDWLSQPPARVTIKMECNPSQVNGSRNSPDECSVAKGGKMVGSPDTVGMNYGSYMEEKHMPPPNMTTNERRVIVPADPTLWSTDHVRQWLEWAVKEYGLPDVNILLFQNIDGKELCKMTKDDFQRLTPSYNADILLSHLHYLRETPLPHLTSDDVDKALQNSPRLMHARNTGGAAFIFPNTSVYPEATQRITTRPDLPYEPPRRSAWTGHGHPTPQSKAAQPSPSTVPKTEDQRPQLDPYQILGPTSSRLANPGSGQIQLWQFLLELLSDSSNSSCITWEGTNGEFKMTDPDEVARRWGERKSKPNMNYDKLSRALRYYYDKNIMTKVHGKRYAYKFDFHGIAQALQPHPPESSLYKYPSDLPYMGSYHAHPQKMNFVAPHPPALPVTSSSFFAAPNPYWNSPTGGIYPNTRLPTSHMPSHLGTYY
How it was run: as §1

[5] = target: ELF1 (Homo sapiens, UniProt P32519 1-619); settings: protein: recombinant; tags: N-terminal GST; dsDNA, one strand shown
Chain of ELF1 (P32519 whole entry): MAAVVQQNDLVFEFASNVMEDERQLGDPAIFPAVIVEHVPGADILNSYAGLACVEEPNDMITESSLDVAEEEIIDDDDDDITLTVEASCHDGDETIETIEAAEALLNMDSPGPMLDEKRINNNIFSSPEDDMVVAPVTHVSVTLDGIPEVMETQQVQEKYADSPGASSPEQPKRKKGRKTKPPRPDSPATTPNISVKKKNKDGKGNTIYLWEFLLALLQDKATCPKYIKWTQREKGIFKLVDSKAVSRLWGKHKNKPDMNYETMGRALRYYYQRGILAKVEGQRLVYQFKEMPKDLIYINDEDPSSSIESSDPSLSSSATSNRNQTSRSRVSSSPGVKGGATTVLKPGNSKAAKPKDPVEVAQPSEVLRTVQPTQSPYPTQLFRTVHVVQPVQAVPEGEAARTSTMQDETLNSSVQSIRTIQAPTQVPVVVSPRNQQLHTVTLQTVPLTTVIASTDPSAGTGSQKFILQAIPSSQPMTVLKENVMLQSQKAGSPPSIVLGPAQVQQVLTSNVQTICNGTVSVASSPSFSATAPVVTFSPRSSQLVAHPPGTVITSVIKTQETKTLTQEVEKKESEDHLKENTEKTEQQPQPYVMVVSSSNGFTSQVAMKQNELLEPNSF
How it was run: as §1

[6] = target: T5, EHF (Homo sapiens, UniProt Q9NZC4 1-300); settings: protein: recombinant; tags: N-terminal GST; dsDNA, one strand shown
T5 sequence: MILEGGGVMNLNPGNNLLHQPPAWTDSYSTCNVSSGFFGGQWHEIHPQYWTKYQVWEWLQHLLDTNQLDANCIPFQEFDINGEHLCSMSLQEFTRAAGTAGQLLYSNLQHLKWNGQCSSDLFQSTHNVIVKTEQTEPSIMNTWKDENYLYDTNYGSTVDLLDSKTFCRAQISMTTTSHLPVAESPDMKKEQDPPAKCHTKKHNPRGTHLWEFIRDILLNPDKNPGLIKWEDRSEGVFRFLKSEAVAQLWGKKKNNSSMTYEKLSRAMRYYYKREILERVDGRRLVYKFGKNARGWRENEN
How it was run: as §1

[7] = target: SPI1 (Homo sapiens, UniProt P17947 1-270); settings: protein: recombinant; tags: N-terminal GST; dsDNA, one strand shown
How it was run: as §1

[8] = target: SPIB (Homo sapiens, UniProt Q01892 1-262); settings: protein: recombinant; tags: N-terminal GST; dsDNA, one strand shown
Chain of SPIB (Q01892 whole entry): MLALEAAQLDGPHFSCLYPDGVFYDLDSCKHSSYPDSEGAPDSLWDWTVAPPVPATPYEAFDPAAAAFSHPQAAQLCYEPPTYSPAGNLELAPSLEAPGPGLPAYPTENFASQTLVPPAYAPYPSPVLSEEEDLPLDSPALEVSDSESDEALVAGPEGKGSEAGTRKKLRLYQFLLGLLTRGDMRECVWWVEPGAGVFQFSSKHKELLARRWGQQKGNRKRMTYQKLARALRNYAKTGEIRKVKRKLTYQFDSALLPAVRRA
How it was run: as §1

[9] = target: T6, ELK3 (Homo sapiens, UniProt P41970 1-407); settings: protein: recombinant; tags: N-terminal GST; dsDNA, one strand shown
T6 sequence: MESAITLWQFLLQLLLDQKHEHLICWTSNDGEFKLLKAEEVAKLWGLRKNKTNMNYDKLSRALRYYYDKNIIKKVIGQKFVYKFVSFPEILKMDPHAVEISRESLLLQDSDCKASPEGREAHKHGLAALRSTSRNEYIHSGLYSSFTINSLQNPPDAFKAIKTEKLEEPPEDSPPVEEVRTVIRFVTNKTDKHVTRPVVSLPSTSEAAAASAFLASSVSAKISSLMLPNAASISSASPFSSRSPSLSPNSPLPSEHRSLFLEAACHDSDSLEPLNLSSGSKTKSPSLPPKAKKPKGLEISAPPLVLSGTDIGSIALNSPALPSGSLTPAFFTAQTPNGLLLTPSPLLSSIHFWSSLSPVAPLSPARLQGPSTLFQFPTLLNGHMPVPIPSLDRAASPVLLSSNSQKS
How it was run: as §1

[10] = target: T7, FEV (Homo sapiens, UniProt Q99581 1-238); settings: protein: recombinant; tags: N-terminal GST; dsDNA, one strand shown
T7 sequence: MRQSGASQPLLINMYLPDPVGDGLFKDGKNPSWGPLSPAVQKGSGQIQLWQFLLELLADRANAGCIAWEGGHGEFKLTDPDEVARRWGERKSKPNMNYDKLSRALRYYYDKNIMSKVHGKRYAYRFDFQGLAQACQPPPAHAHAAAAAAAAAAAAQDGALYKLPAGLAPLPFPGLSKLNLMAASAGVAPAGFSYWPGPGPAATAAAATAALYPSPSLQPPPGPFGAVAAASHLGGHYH
How it was run: as §1

[11] = target: ETV5 (Homo sapiens, UniProt P41161 1-510); settings: protein: recombinant; tags: N-terminal GST; dsDNA, one strand shown
Chain of ETV5 (P41161 whole entry): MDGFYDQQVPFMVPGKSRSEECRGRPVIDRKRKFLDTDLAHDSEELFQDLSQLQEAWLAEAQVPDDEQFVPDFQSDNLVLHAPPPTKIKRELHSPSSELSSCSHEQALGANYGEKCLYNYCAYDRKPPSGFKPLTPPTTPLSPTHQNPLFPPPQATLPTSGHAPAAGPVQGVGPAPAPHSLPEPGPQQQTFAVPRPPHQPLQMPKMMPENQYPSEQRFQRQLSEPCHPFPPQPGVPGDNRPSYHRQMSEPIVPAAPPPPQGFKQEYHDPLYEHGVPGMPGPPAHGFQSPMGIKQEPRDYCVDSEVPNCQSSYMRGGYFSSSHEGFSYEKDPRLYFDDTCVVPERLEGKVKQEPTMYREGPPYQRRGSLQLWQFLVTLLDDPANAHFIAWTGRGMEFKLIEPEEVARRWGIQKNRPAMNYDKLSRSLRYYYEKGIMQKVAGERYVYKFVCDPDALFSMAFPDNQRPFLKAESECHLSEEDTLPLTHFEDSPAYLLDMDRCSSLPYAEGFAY
How it was run: as §1

[12] = target: HSF1 (Homo sapiens, UniProt Q00613 1-529); settings: protein: recombinant; tags: N-terminal GST; chain copies: 3; dsDNA, one strand shown
Chain of HSF1 (Q00613 whole entry): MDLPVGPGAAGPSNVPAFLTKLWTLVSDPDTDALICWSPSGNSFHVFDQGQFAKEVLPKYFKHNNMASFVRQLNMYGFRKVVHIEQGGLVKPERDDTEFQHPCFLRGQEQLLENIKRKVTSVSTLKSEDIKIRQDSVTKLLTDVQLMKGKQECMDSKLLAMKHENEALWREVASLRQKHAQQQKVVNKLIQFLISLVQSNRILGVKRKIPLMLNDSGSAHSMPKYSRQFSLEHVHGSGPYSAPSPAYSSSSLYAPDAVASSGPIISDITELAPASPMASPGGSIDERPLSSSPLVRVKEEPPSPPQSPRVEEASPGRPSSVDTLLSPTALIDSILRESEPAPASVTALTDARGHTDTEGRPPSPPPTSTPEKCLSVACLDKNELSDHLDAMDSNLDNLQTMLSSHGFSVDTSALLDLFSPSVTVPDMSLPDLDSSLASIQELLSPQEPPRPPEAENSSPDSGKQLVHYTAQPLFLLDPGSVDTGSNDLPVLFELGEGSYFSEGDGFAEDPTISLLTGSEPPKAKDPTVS
How it was run: as §1

[13] = target: T8, SPIC (Homo sapiens, UniProt Q8N5J4 1-248); settings: protein: recombinant; tags: N-terminal GST; dsDNA, one strand shown
T8 sequence: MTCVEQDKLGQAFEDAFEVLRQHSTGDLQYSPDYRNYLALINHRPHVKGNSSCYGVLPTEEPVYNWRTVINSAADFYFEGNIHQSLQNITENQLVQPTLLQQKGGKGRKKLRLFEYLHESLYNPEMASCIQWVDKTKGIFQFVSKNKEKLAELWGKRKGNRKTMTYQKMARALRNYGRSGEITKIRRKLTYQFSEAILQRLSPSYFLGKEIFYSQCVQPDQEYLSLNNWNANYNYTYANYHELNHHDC
How it was run: as §1

[14] = target: ELF4 (Homo sapiens, UniProt Q99607 1-663); settings: protein: recombinant; tags: N-terminal GST; dsDNA, one strand shown
Chain of ELF4 (Q99607 whole entry): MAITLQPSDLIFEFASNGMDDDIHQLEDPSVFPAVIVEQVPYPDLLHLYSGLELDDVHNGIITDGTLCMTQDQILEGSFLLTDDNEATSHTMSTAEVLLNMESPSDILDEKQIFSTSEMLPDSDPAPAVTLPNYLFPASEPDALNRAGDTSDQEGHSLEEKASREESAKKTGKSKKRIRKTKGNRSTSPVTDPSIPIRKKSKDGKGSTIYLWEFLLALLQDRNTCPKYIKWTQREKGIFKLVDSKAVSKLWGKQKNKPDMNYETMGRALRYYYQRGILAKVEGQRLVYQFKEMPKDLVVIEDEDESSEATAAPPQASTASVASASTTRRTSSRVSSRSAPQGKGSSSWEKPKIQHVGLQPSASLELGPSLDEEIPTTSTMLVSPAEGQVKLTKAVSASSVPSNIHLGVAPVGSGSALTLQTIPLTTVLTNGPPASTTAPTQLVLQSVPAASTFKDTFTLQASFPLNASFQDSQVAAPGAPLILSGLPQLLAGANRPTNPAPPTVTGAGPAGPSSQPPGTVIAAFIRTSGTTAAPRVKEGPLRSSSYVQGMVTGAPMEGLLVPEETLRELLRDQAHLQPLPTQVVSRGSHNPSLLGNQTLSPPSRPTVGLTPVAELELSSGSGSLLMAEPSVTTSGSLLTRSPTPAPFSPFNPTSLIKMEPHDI
How it was run: as §1

[15] = target: T9, ELK4 (Homo sapiens, UniProt P28324-2 1-405); settings: protein: recombinant; tags: N-terminal GST; dsDNA, one strand shown
T9 sequence: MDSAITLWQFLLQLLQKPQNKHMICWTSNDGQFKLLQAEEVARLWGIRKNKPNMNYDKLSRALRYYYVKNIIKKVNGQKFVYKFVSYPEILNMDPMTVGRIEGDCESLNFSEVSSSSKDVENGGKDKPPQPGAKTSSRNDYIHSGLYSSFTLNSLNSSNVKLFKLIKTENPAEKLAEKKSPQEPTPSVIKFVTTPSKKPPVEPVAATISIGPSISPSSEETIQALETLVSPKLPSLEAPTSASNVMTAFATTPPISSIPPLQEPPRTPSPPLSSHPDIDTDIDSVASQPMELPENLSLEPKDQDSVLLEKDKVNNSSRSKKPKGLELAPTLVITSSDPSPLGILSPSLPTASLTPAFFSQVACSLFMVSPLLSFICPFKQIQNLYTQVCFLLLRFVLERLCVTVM
How it was run: as §1

[16] = target: T10, ETV2 (Homo sapiens, UniProt O00321 1-342); settings: protein: recombinant; tags: N-terminal GST; dsDNA, one strand shown
T10 sequence: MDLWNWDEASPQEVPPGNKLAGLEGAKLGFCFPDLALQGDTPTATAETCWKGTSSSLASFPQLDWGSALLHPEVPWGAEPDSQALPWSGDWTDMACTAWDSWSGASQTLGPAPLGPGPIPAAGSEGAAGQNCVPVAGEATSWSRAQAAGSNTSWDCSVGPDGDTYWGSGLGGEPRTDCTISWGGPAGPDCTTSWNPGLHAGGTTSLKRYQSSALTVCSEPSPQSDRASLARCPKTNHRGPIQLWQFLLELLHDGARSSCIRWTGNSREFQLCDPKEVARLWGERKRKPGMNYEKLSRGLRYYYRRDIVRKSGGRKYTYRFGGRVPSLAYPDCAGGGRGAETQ
How it was run: as §1

[17] = target: T11, ELF3 (Homo sapiens, UniProt P78545 1-371); settings: protein: recombinant; tags: N-terminal GST; dsDNA, one strand shown
T11 sequence: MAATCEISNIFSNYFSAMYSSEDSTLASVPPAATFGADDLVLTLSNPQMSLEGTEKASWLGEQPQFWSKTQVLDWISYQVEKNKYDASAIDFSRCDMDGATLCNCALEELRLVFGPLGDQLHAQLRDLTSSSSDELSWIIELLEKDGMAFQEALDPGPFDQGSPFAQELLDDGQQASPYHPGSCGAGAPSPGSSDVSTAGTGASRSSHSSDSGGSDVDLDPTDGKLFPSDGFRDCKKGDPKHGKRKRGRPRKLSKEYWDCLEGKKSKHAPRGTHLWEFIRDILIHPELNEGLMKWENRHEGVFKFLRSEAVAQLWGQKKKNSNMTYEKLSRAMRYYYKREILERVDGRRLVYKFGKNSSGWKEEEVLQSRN
How it was run: as §1

[18] = target: ETV1 (Homo sapiens, UniProt P50549 1-477); settings: protein: recombinant; tags: N-terminal GST; dsDNA, one strand shown
Chain of ETV1 (P50549 whole entry): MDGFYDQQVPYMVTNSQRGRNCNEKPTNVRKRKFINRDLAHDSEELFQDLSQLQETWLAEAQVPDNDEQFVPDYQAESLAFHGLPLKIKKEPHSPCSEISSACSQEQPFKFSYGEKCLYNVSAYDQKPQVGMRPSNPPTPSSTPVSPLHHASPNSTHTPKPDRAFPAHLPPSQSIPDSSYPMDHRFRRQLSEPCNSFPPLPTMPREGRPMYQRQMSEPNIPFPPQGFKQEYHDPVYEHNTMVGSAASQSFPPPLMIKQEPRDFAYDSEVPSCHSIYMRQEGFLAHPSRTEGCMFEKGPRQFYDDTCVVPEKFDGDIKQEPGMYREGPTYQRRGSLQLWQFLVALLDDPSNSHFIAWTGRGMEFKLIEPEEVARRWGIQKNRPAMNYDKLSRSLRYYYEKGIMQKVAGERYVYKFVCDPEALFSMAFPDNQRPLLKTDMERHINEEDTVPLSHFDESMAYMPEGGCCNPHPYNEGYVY
How it was run: as §1

Sequence: GCACTC
- binding signal [1]: 1.29 fold enrichment (6-mer frequency, TF over GST control)
- binding signal [2]: 1.5 fold enrichment (6-mer frequency, TF over GST control)
- binding signal [3]: 1.32 fold enrichment (6-mer frequency, TF over GST control)
- binding signal [4]: 1.31 fold enrichment (6-mer frequency, TF over GST control)
- binding signal [5]: 1.33 fold enrichment (6-mer frequency, TF over GST control)
- binding signal [6]: 1.37 fold enrichment (6-mer frequency, TF over GST control)
- binding signal [7]: 1.35 fold enrichment (6-mer frequency, TF over GST control)
- binding signal [8]: 1.35 fold enrichment (6-mer frequency, TF over GST control)
- binding signal [9]: 1.28 fold enrichment (6-mer frequency, TF over GST control)
- binding signal [10]: 1.31 fold enrichment (6-mer frequency, TF over GST control)
- binding signal [11]: 1.38 fold enrichment (6-mer frequency, TF over GST control)
- binding signal [12]: 1.06 fold enrichment (6-mer frequency, TF over GST control)
- binding signal [13]: 1.25 fold enrichment (6-mer frequency, TF over GST control)
- binding signal [14]: 1.31 fold enrichment (6-mer frequency, TF over GST control)
- binding signal [15]: 1.33 fold enrichment (6-mer frequency, TF over GST control)
- binding signal [16]: 1.36 fold enrichment (6-mer frequency, TF over GST control)
- binding signal [17]: 1.41 fold enrichment (6-mer frequency, TF over GST control)
- binding signal [18]: 1.33 fold enrichment (6-mer frequency, TF over GST control)
